Among all 340,000 compounds or so, about 2,100 (0.62%) were called active.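 The calls were made as follows: active = first-screen hits whose inhibition reached a set limit at any dose in the follow-up dose series; inconclusive = inhibition above the set first-screen limit but never retested; inactive = the rest.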 A selection follows. Entries with a potency or affinity are not part of this list.

Rac GTPase-activating protein 1 (Homo sapiens), sequence (Q9H0H5 whole entry, looked up): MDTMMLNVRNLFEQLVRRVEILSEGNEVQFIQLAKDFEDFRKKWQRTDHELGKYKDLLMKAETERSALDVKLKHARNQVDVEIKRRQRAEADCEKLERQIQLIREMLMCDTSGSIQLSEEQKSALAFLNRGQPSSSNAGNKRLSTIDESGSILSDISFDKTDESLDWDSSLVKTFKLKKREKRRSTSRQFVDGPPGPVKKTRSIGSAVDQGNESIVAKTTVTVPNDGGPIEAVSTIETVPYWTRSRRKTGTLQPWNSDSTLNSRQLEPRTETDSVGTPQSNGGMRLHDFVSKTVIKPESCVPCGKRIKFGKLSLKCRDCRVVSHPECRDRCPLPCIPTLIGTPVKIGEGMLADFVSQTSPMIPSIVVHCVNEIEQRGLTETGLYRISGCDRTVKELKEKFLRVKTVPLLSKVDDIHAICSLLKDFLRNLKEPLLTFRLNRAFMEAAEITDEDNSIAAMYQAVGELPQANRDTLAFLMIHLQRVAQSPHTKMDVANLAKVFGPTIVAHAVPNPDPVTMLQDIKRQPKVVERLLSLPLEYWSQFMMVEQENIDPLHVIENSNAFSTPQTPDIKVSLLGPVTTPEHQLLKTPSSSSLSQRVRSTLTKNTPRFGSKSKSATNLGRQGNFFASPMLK

This test concerns the target Rac GTPase-activating protein 1 (Homo sapiens) (UniProt Q9H0H5). The test can be described thus: MgcRacGAP GTPase-activating activity inhibitors, confirmation, biochemical, ADP Hunter fluorescence, primary and confirmatory (AID 624330).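 Also: fluorescence reports GDP produced by GAP-driven GTP hydrolysis.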 The note with it: MgcRacGAP-stimulated Rac1 GTP hydrolysis, at 30 µM, hits give high values, GST-tagged Rac1 F28L mutant substrate.
Usually inhibition stands for the change of the read-out against control, counted positive when it falls. With `CC(=O)c1ccc(NC(=O)CN2CCN(c3ccccc3)CC2)cc1`, the inhibition was 5.48% (inactive).
As to `COc1ccc2[nH]c3c(=O)n(CCCCC(=O)N4CCCC4)c(=S)[nH]c3c2c1`, the inhibition is 23.1% (inactive).
The value for `COc1ccc2[nH]c3c(=O)n(Cc4ccc(C(=O)N5CCCC5)cc4)c(=S)[nH]c3c2c1` was 4.08% (inactive); that for `CC[C@H](C)NC(=O)CCCCCn1c(=S)[nH]c2c([nH]c3ccc(OC)cc32)c1=O` was 3.32% (inactive).
The result for `COc1ccc2[nH]c3c(=O)n(Cc4ccc(C(=O)N5CCCCCC5)cc4)c(=S)[nH]c3c2c1` reads 6.08% (inactive); that for `CC(C)(CO)CNC(=O)CCc1nnc(-c2ccc(-c3ccccc3)cc2)o1`, 9.2% (inactive); that for `CC(OC(=O)c1ccc(-c2ccc(O)cc2)cc1)C(=O)NC1CCCCC1C` (stereo not drawn), 8.27% (inactive).
The value for `CC(C)CN1CCC(Oc2cccc(C(=O)NCCc3ccccc3)c2)CC1` was 11.2% (inactive); that for `CC(=O)c1sc(NC(=O)c2cccc(N3C(=O)CCC3=O)c2)nc1-c1ccccc1` was 2.55% (inactive).
Take `C[C@@H]1CN([C@@H](C)CO)C(=O)CCCn2nncc2CO[C@H]1CN(C)S(=O)(=O)c1ccc2c(c1)OCCCO2`: the inhibition is 7.05% (inactive).
In the case of `Cc1ccc([C@@H]2C[C@H]3[C@@H](CN2S(=O)(=O)c2ccc(Cl)cc2)C(=O)C[C@@H](c2ccccc2)N3S(=O)(=O)c2ccc(C)cc2)cc1`, the inhibition was 17.6% (inactive).
The value for `Cc1ccc(C2/C=C\CC(NC(=O)OCC3c4ccccc4-c4ccccc43)CC(=O)N2Cc2ccccc2)cc1` (stereo not drawn) was 7.21% (inactive); that for `Cc1c(-c2ccccc2)cn2c1-c1ccc(C)n1CC2` was 5.62% (inactive).
The result for `CCCC1=[N+](CC(C)=O)CCn2c(C)ccc21` reads -4.62% (inactive); that for `COc1cc2c(cc1NC(=O)CSc1nc3cc(Cl)ccc3s1)oc1ccccc12`, 5.98% (inactive).
Turning to `CCc1ccc(-c2nn(Cc3ccccc3)cc2C(=O)NCC2CCCO2)cc1` (stereo not drawn), the inhibition is 0.77% (inactive).
The value for `O=C(N/N=C/c1cccc(F)c1)c1cc(-c2ccco2)nc2ccccc12` was 7.31% (inactive).
The value for `CC(=O)Nc1ccc(/C=N/NC(=O)c2cc(-c3ccco3)nc3ccccc23)cc1` was 6.26% (inactive).
Take `CSc1nc(C)c(C(=O)C[n+]2ccccc2)cc1C#N`: the inhibition was 5.97% (inactive).
With `FC(F)(F)c1cccc(N2CCN(Cc3ccoc3)CC2)c1`, the inhibition is 9.97% (inactive).
The result for `COc1ccc(-n2c(=S)[nH]c3cc(C(=O)O)ccc3c2=O)cc1` reads 1.88% (inactive); that for `COc1ccc(OC)c(N)c1`, 18.5% (inactive).
The result for `COc1cc(S(N)(=O)=O)c(OC)cc1N` reads 7.46% (inactive); that for `COc1ccc(N=Nc2ccc(N)nc2N)cc1`, 18.6% (inactive).
In the case of `Cc1ccc(N=Nc2ccc(N)cc2C)c(S(N)(=O)=O)c1`, the inhibition is 13.8% (inactive).
Turning to `COc1ccc(C(=O)c2ccc(OC)c(N)c2)cc1N`, the inhibition was 4.59% (inactive).
On to `Cc1cc(N=Nc2c(O)c3ccccc3[nH]c2=O)ccc1N=Nc1ccc(C(=O)N(C)C)cc1`, for which the inhibition was 6.51% (inactive).
The value for `CCCNS(=O)(=O)c1ccc(CCC(=O)NCCc2ccc(OC)c(OC)c2)cc1` was 1.4% (inactive); that for `NC(N)=NC1=NC(=O)/C(=C/c2ccccc2-n2cccn2)S1` was 10.9% (inactive); that for `CC1(C)CC(=O)C(C=Nc2ccc(NC3=C(C#N)C(=O)CC(C)(C)C3)cc2)=C(O)C1` was 7.44% (inactive).
Take `CC(/C=N/O)Cc1ccc2c(c1)OCO2` (stereo not drawn): the inhibition was 2.11% (inactive).
The value for `COc1ccc(C2C(C(=O)NCc3ccco3)c3ccccc3C(=O)N2C)cc1` (stereo not drawn) was 0.04% (inactive); that for `CC1=C(C(=O)N(C)C)CC(CC(=O)NC2CCCC2)C(=O)N1CCC1=CCCCC1` (stereo not drawn) was 14.5% (inactive); that for `O=C(CNC(=O)c1ccccc1Br)N/N=C/c1cccs1` was 0.32% (inactive).
For `CCn1c2ccccc2c2cc(NC(=O)CC(C)=O)ccc21`, the inhibition was 8.51% (inactive).
For `CCn1c2ccccc2c2cc(NC(C)=O)ccc21`, the inhibition is 6.13% (inactive).
The value for `CCn1c2ccccc2c(=O)c2ccccc21` was 5.08% (inactive).
Consider `CCn1c2ccccc2c2cc(CNCCCN3CCOCC3)ccc21`, for which the inhibition was 20.3% (inactive).
The value for `CCCC(=O)Nc1ccc2c(c1)c1ccccc1n2CC` was 10.5% (inactive); that for `COc1ccc(CNCc2ccc3ccccc3c2)c(OC)c1` was 28.9% (inactive); that for `COc1cccc(CNCc2ccc(OC)cc2OC)c1` was 22.9% (inactive).
The value for `CCn1c2ccccc2c2cc(CC(N)=O)ccc21` was 8.07% (inactive); that for `CC1=CC(C)(C)NC(=S)N1c1cccc2ccccc12` was 12.8% (inactive).
Regarding `O=C(O)CSc1nnc(Nc2ccccc2)n1-c1ccccc1`, the inhibition was 1.56% (inactive).
The value for `COc1ccc(/C=C2\SC(=S)N(CC(=O)OCC(=O)Nc3ccc(C)cc3Cl)C2=O)cc1` was 1.09% (inactive); that for `CN1C[C@@H]2[C@@H]3C(=O)N(Cc4ccccc4)C(=O)[C@@H]3[C@](C)(C1=O)N2C(=O)c1ccc(Br)cc1` was 5.77% (inactive).
The result for `CCC(C(=O)OCC(=O)c1ccc(OC)cc1OC)c1ccccc1` (stereo not drawn) reads 5.77% (inactive); that for `COc1ccccc1C(=O)NC(=O)COC(=O)c1nc(Cl)ccc1Cl`, 8.9% (inactive); that for `Cc1cc(F)ccc1S(=O)(=O)N1CCCOC1CNC(=O)C(=O)NCc1ccc2c(c1)OCO2` (stereo not drawn), 2.65% (inactive).
Regarding `CCOC(=O)c1ccc(NC(=O)CC2OCCN(CC)C2=O)cc1` (stereo not drawn), the inhibition was 7.78% (inactive).
The result for `CC(C)C(=O)Nc1cc(S(=O)(=O)Nc2cccc(Cl)c2)ccc1Cl` reads 12.6% (inactive); that for `CCCCc1c(C)c(C#N)c2nc3ccccc3n2c1Nc1c(C)n(C)n(-c2ccccc2)c1=O`, 8.78% (inactive); that for `COc1cc(/C=C/C(=O)OCC(=O)Nc2ccc3c(c2)OCCO3)ccc1OCC#N`, 5.37% (inactive).
The result for `COc1cccc(/C=C/C(=O)OCC(=O)Nc2ccc3c(c2)OCCO3)c1` reads 14.2% (inactive); that for `COc1ccc(/C=C/C(=O)OCC(=O)Nc2ccc3c(c2)OCO3)cc1`, 10.3% (inactive); that for `COc1cccc(/C=C/C(=O)OCC(=O)Nc2ccc3c(c2)OCO3)c1`, 13% (inactive).
The result for `CCOC(=O)CC1C(=O)NCCN1C(=S)NC(=O)c1ccccc1OC` (stereo not drawn) reads 3.14% (inactive); that for `CCN(CC(=O)Nc1ccc(NC(C)=O)cc1)C(=O)c1cn(-c2ccccc2)nc1-c1cccs1`, 7.68% (inactive).

The values above are taken from PubChem BioAssay AID624330 (Southern Research Specialized Biocontainment Screening …, 2012).
